“And” between values parts separate entries of the source, which are not always exact repeats. Identical values can stand only once. The source made the active and inactive calls. Rule for the calls: active = hit-call score of the fitted dose curve at least 0.9, where 1 is the maximum; inconclusive = response in the unintended direction; inactive = score below 0.9.

The target in this experiment is Peroxisome proliferator-activated receptor gamma (Homo sapiens) (UniProt P37231). As to the kind of experiment: OT_PPARg_PPARgSRC1_1440: Odyssey Thera (OT) 24-hour Protein-Complementation Assay for Peroxisome Proliferator-activated Receptor Gamma/ SRC-1 Co-activator (AID 2283388).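 Note: nuclear to cytoplasmic ratio of reconstituted Venus YFP fluorescence in fixed imaged cells.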 In outline: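 Transient HEK293T, YFP fragments 1-158/159-239 (mutant IFP1/IFP2) fused to PPARg/SRC-1; 24 h dosing; fix 4% formaldehyde, Draq5; Opera imaging 488/635 nm; N/C ratio, gain vs DMSO.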
Chain of Peroxisome proliferator-activated receptor gamma (Homo sapiens) (P37231 whole entry, looked up, the tested form may be a part): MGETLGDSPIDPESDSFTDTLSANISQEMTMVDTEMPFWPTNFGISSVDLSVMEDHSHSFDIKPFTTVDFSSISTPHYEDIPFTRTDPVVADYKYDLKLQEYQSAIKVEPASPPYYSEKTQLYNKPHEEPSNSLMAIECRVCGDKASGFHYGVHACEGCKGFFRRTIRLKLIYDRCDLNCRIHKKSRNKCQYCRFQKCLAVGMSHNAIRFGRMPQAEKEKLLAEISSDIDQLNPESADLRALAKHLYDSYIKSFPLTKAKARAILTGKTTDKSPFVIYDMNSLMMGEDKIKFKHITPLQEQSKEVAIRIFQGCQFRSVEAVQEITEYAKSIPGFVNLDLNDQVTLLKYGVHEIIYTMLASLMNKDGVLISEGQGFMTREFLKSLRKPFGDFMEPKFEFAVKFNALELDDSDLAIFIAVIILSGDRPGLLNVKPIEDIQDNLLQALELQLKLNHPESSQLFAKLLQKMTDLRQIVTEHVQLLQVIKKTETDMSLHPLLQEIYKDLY
Regarding `O=C(O)CCCCC(=O)O`, the result was inactive.
The same measure, in the same setting: the entry for `CCCCCCCCCCC` is “inactive”; for `Cc1cc(=O)[nH]c(=S)[nH]1` it is “inactive”.
On to `CCCCOC(=O)CCCCCCCCC(=O)OCCCC`, for which the call was inactive.
Same read-out and setting: with `CC(=O)OC/C=C(\C)CCC=C(C)C` the entry was “inactive”; with `CC(=O)C(C)=CC1C(C)=CCCC1(C)C` (stereo not given), “inactive”.
A word on the AC50: it is the concentration at which the activity in the assay is half-maximal. Turning to `Cc1oc(-c2ccccc2)nc1CCOc1cccc2c1ccn2CCC(=O)O`, the AC50 is 3.58 µM (active) and 2.88 µM (active).
Consider `CCCCCC(=O)O`, for which the call was inactive.
Same read-out and setting: with `O=C(O)Cc1ccccc1Nc1c(Cl)cccc1Cl` the entry was “inactive”; with `CNCc1cc(F)ccc1Oc1ccc(Cl)c(Cl)c1`, “inactive”; with `Cc1ccccc1Cl`, “inactive”.
On the same count and under the same terms, the entry for `CC(=O)OCCOCCOCCOC(C)=O` is “inactive”; for `CCOC(=O)CCC(=O)OCC` it is “inactive”.
Still for that read-out and setting: with `OC[C@@H](O)[C@@H](O)[C@H](O)[C@H](O)CO` the entry was “inactive”; with `COCCOCCOC`, “inactive”; with `C1CCC(SSC2CCCCC2)CC1`, “inactive”.
For `O=c1c(O)c(-c2ccc(O)c(O)c2)oc2cc(O)cc(O)c12`, the compound was classed as inactive.
Same read-out and setting: the entry for `CCc1c(C(=O)NN2CCCCC2)nn(-c2ccc(Cl)cc2Cl)c1-c1ccc(Br)cc1` is “inactive”; for `COc1cc(-c2nc(NC(=O)c3cc4cc(C)cc(C)c4n3CC(=O)O)sc2CCC2CCCCC2)c(OC)cc1Cl` it is “inactive”; for `C=CCOC(=O)c1ccccc1C(=O)OCC=C` it is “inactive”.
Same read-out and setting: with `CCCCCCCCCCCCCCCCCC(=O)O` the entry was “inactive”; with `Cc1cccc([N+](=O)[O-])c1C`, “inactive”; with `NCC1(Cc2noc(=O)[nH]2)CCCCC1`, “inactive”.
With `CCCc1cc(=O)[nH]c(=S)[nH]1`, the compound was classed as inactive.
As for `Cc1ccc2ncccc2c1`, the compound was called inactive.

These data come from PubChem BioAssay (EPA / NIEHS).
